In PubChem BioAssay (EPA / NIEHS):
Several values for one entry are separate records, joined by “and”; a condition that tells them apart may be missing. Equal entries are not always repeated. Records with an inconclusive call do not appear. Activity calls are given as the source filed them. The calls were made as follows, unless noted: active = hit-call score of the fitted dose curve at least 0.9, where 1 is the maximum; inactive = score below 0.9.

Assays:
[1] = biological target: Oxysterols receptor LXR-alpha (Homo sapiens) (UniProt Q13133); test: ATG_LXRa_TRANS: Attagene TRANS-FACTORIAL HepG2 Assay for human Liver X Receptor alpha (LXRa) (AID 2282980; active = hit-call score of the fitted dose curve at least 0.9, where 1 is the maximum); conditions: HepG2 Attagene TRANS reporter, LXRa transactivation
Chain of Oxysterols receptor LXR-alpha (Homo sapiens) (Q13133 whole entry, looked up, the tested form may be a part): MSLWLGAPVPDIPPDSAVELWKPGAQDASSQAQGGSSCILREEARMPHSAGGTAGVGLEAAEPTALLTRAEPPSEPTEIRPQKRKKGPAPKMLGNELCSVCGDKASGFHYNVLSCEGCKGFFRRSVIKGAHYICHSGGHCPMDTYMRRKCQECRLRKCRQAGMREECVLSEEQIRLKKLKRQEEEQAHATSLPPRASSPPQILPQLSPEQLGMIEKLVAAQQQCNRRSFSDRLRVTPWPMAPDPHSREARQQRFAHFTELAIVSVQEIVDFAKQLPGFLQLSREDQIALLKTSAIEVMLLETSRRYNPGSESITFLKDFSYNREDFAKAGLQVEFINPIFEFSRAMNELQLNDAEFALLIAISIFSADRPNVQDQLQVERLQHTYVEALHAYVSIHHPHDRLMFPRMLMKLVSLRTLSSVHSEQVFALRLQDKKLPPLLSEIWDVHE
Procedure, shortened: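 Chemical-induced reporter mRNA measured by RT-PCR with fluorescent labelling and capillary electrophoresis after 24 h dosing of transiently transfected HepG2 cells expressing exogenous NR-Gal4 chimeras; increases scored against DMSO baseline.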

[2] = biological target: Oxysterols receptor LXR-beta (Homo sapiens) (UniProt P55055); test: ATG_LXRb_TRANS: Attagene TRANS-FACTORIAL HepG2 Assay for human Liver X Receptor beta (LXRb) (AID 2282981; active = hit-call score of the fitted dose curve at least 0.9, where 1 is the maximum); conditions: HepG2 Attagene TRANS GAL4-LXRb reporter, mRNA
Chain of Oxysterols receptor LXR-beta (Homo sapiens) (P55055 whole entry, looked up, the tested form may be a part): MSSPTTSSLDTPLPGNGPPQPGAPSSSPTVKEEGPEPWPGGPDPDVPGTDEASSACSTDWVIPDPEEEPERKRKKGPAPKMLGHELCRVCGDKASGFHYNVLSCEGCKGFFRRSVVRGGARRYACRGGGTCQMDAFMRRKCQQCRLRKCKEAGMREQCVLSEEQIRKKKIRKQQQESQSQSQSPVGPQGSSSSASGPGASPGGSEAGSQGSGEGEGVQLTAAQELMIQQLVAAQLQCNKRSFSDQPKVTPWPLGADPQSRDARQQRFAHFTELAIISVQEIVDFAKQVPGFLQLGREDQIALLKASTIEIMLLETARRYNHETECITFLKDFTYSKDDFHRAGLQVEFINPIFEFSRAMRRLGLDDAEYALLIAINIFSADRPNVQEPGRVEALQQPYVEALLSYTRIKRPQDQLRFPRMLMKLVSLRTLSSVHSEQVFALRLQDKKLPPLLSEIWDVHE
Procedure, shortened: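 Measures induction of a Gal4-driven reporter transcript in HepG2 cells expressing an exogenous LXRb-Gal4 fusion. Cells are exposed to compound for 24 h before RNA isolation and RT-PCR with capillary electrophoresis detection.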

[3] = biological target: Transcriptional activator Myb (Homo sapiens) (UniProt P10242); test: ATG_Myb_CIS: Attagene CIS-FACTORIAL HepG2 Assay for human Myeloblastosis (Myb) Proto-Oncogene Transcription Factor (AID 2282986); conditions: HepG2 Attagene CIS-FACTORIAL Myb reporter transcription; actives raise or lower the signal
Chain of Transcriptional activator Myb (Homo sapiens) (P10242 whole entry, looked up): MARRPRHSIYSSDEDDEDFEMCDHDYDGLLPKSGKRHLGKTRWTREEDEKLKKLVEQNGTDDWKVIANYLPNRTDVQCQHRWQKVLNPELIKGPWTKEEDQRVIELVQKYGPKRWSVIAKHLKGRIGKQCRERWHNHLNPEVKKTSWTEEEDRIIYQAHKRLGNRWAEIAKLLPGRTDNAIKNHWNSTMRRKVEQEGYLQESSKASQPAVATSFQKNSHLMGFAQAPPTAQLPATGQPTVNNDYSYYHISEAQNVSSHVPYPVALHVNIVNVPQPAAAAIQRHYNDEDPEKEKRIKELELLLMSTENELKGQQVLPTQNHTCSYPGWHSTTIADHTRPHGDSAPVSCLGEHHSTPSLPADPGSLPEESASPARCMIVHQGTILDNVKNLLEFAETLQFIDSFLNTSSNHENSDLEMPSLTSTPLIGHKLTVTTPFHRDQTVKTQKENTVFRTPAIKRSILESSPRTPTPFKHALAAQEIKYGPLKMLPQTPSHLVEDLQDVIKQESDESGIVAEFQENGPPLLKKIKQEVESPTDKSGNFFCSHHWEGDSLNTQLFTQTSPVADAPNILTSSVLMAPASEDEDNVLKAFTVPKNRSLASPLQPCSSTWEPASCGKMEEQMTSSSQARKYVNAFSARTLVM
Procedure, shortened: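 Fluorescence signals from capillary electrophoresis of RT-PCR-amplified reporter cDNA give the read-out. Cells: HepG2 transfected with multiple cis-regulated reporter units. Exposure lasts 24 hours; DMSO defines baseline for gain or loss of signal.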

[4] = biological target: Myc proto-oncogene protein (Homo sapiens) (UniProt P01106); test: ATG_Myc_CIS: Attagene CIS-FACTORIAL HepG2 Assay for human Myelocytomatosis (Myc) Proto-Oncogene Transcription Factor (AID 2282990); conditions: HepG2, Attagene cis-reporter transcription factor activity; actives raise or lower the signal
Chain of Myc proto-oncogene protein (Homo sapiens) (P01106 whole entry, looked up): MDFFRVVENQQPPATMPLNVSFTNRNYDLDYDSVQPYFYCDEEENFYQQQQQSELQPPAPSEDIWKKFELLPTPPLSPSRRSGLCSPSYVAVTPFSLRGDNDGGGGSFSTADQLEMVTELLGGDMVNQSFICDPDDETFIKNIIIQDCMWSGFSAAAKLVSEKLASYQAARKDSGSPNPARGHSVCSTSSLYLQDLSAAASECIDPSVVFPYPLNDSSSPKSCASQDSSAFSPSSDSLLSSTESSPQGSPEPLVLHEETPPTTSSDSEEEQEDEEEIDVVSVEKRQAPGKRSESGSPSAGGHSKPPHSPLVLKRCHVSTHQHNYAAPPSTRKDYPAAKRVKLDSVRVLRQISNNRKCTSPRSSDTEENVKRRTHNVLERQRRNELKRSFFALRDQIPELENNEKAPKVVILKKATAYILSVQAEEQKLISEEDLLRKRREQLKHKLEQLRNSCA
Procedure, shortened: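 DMSO-normalised, bidirectionally fitted reporter mRNA signal. HepG2 cells transfected with cis reporter constructs, treated 24 h; transcripts detected by RT-PCR, 6-FAM primer extension and CE.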

[5] = ATG_Oct_MLP_CIS: Attagene CIS-FACTORIAL HepG2 Assay for human Octamer-Binding Transcription Factor (Oct) (AID 2282993); conditions: HepG2 Attagene cis-factorial Oct reporter, mRNA; actives raise or lower the signal
Procedure, shortened: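 HepG2 cells transiently transfected with cis-element-driven reporter transcription units (endogenous TF activity); 24 h compound exposure. Reporter mRNA quantified by RT-PCR, 6-FAM labelling, HpaI digestion and capillary electrophoresis; bidirectional fit versus DMSO baseline.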

[6] = BSK_3C_TissueFactor: BioMAP Diversity Plus: 3C Assay for Tissue Factor Biomarker Activity (AID 2282997); conditions: BioMAP 3C HUVEC, tissue factor biomarker readout; actives raise or lower the signal
Procedure, shortened: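 Tissue factor on primary human umbilical vein endothelium was read by ELISA 24 h after dosing, gain or loss relative to DMSO. Cytotoxicity ran alongside via SRB (0.1%, TCA-fixed, 560 nm).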

[7] = BSK_3C_uPAR: BioMAP Diversity Plus: 3C Assay for Urokinase-type plasminogen activator receptor (uPAR) Biomarker Activity (AID 2282998); conditions: BioMAP 3C HUVEC, uPAR biomarker ELISA; actives raise or lower the signal
Procedure, shortened: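 Primary human umbilical vein endothelial cells, 3C system; surface uPAR measured by ELISA 24 h after dosing. Cytotoxicity via SRB total protein in parallel cultures; bidirectional fit against DMSO.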

[8] = BSK_3C_VCAM1: BioMAP Diversity Plus: 3C Assay for Vascular cell adhesion molecule 1 (VCAM1) Biomarker Activity (AID 2282999); conditions: BioMAP 3C HUVEC, VCAM1 ELISA, cytokine-stimulated; actives raise or lower the signal
Procedure, shortened: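 Vascular primary endothelium (human umbilical vein) was exposed to chemicals and assayed 24 h later. VCAM-1 levels came from ELISA, with DMSO serving as baseline for bidirectional fitting.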

[9] = BSK_4H_Eotaxin3: BioMAP Diversity Plus: 4H Assay for Eotaxin 3 Biomarker Activity (AID 2283000); conditions: primary human endothelial cells (HUVEC); actives raise or lower the signal
Procedure, shortened: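 Human umbilical vein endothelial cells (BSK_4H system) dosed with test chemical; Eotaxin-3 (CCL26) measured by ELISA 24 h after dosing. Bidirectional curve fitting relative to DMSO negative control as baseline.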

[10] = biological target: Hepatocyte nuclear factor 4-alpha (Homo sapiens) (UniProt P41235); test: ATG_HNF4a_TRANS: Attagene TRANS-FACTORIAL HepG2 Assay for human Hepatocyte Nuclear Factor 4 alpha (HNF4a) (AID 2282982; active = hit-call score of the fitted dose curve at least 0.9, where 1 is the maximum); conditions: HepG2 HNF4a transactivation reporter, mRNA readout
Chain of Hepatocyte nuclear factor 4-alpha (Homo sapiens) (P41235 whole entry, looked up, the tested form may be a part): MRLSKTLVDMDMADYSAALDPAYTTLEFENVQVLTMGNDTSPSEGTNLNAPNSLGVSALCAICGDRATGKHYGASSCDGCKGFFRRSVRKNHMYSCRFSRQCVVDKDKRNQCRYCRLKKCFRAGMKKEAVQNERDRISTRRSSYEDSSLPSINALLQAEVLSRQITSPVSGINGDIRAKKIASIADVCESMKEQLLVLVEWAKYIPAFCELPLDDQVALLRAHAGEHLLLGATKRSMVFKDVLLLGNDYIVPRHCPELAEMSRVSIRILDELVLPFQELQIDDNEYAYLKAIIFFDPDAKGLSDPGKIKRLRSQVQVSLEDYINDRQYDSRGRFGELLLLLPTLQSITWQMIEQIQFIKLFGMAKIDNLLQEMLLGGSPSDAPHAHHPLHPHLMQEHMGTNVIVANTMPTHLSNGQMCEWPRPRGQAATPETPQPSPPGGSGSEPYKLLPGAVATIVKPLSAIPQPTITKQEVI
Procedure, shortened: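 In this trans-factorial format, a chimeric HNF4a-GAL4 fusion drives a GAL4-UAS reporter in transfected HepG2 liver cells. After 24 h treatment, reporter mRNA induction is measured by RT-PCR with capillary electrophoresis, relative to DMSO.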

[11] = ATG_M_06_TRANS: Attagene TRANS-FACTORIAL HepG2 Assay for M06 Transcription Factor (Internal Marker) (AID 2282983; active = hit-call score of the fitted dose curve at least 0.9, where 1 is the maximum); conditions: HepG2 Attagene TRANS M06 internal marker reporter
Procedure, shortened: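 Background-control reporter readout: after 24 h chemical exposure of transiently transfected HepG2 (GAL4-UAS reporter units), mRNA quantified by RT-PCR with fluorescent labeling and capillary electrophoresis. Gain-of-signal fitting against DMSO baseline.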

[12] = ATG_M_32_TRANS: Attagene TRANS-FACTORIAL HepG2 Assay for M32 Transcription Factor (Internal Marker) (AID 2282984; active = hit-call score of the fitted dose curve at least 0.9, where 1 is the maximum;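 also: transcript level of a background control reporter unit measured by RT-PCR and capillary electrophoresis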); conditions: HepG2 Attagene TRANS M32 internal marker reporter
Procedure, shortened: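 After 24 h dosing of transfected HepG2 cells, total RNA was reverse-transcribed, reporter sequences PCR-amplified, 6-FAM labelled by primer extension and HpaI-digested before capillary electrophoresis. Signal increase over DMSO was fitted.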

[13] = biological target: Nuclear receptor subfamily 4 group A member 2 (Homo sapiens) (UniProt P43354); test: ATG_NURR1_TRANS: Attagene TRANS-FACTORIAL HepG2 Assay for human Nuclear Receptor Related Protein 1 (NURR1) (AID 2282985; active = hit-call score of the fitted dose curve at least 0.9, where 1 is the maximum); conditions: HepG2 Attagene TRANS reporter, mRNA readout
Chain of Nuclear receptor subfamily 4 group A member 2 (Homo sapiens) (P43354 whole entry, looked up, the tested form may be a part): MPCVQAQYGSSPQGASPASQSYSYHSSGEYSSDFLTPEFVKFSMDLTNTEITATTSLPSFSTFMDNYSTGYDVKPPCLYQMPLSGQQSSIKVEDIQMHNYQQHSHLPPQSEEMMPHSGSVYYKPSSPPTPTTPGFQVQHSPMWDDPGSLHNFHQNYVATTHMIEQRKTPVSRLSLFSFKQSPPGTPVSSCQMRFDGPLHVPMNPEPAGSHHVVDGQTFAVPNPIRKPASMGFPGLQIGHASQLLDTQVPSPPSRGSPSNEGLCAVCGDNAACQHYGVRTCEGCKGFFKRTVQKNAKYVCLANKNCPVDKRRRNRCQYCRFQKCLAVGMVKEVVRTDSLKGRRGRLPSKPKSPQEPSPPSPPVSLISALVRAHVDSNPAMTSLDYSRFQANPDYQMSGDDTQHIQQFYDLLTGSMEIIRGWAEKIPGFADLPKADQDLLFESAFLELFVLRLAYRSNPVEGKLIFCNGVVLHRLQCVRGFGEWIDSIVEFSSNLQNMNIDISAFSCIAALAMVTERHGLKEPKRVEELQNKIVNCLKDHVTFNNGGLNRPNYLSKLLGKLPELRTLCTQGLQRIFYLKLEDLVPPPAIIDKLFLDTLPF
Procedure, shortened: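 Chimeric NR-Gal4 fusion activity measured in HepG2 after 24 h treatment. Reporter transcripts detected by RT-PCR and capillary electrophoresis fluorescence; positive-direction curve fitting against DMSO.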

[14] = biological target: Nuclear respiratory factor 1 (Homo sapiens) (UniProt Q16656); test: ATG_NRF1_CIS: Attagene CIS-FACTORIAL HepG2 Assay for human Nuclear Respiratory Factor 1 (NRF1) Orphan Gene (AID 2282987); conditions: HepG2 NRF1 cis-element reporter, Attagene multiplex; actives raise or lower the signal
Chain of Nuclear respiratory factor 1 (Homo sapiens) (Q16656 whole entry, looked up): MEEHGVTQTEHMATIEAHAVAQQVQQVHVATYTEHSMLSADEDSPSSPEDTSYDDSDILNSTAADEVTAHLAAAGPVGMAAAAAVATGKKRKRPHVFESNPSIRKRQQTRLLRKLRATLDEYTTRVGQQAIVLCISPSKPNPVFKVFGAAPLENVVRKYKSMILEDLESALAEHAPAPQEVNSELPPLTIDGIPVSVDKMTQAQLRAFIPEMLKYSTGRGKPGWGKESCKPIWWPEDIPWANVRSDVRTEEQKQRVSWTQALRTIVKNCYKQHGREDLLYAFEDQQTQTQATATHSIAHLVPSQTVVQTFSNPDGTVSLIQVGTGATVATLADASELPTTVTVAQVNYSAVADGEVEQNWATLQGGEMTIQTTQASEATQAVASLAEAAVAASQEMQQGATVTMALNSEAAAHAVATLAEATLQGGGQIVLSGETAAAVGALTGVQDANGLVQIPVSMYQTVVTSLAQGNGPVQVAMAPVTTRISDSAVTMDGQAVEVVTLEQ
Procedure, shortened: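 Transcriptional reporter readout, one component of a 52-endpoint multiplexed HepG2 panel. Exposure 24 h; mRNA detected via RT-PCR and fluorescent capillary electrophoresis; fitting in both directions against DMSO.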

[15] = ATG_NFI_CIS: Attagene CIS-FACTORIAL HepG2 Assay for human Nuclear Factor I (NFI) (AID 2282989); conditions: HepG2 cis-regulatory reporter, NFI response element transcription; actives raise or lower the signal
Procedure, shortened: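 Endogenous TF activity in HepG2 cells transiently transfected with cis-element-driven multiplexed reporter units, read 24 h after dosing. Reporter mRNA quantified by RT-PCR, 6-FAM labelling, HpaI digestion and capillary electrophoresis; bidirectional fit versus DMSO.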

[16] = ATG_NF_kB_CIS: Attagene CIS-FACTORIAL HepG2 Assay for human Nuclear Factor Kappa B (NF-kB) (AID 2282991); conditions: HepG2 Attagene cis-factorial NF-kB reporter mRNA; actives raise or lower the signal
Procedure, shortened: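 HepG2, transient multi-reporter transfection, cis promoter elements (endogenous TFs). 24 h exposure. Total RNA → RT → PCR → 6-FAM label → HpaI → CE. Gain/loss vs DMSO.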

[17] = ATG_NRF2_ARE_CIS: Attagene CIS-FACTORIAL HepG2 Assay for human Nuclear Factor Erythroid 2 Related Factor 2 (NFR2) response to Antioxidant Response Elements (ARE) (AID 2282992); conditions: HepG2 Attagene ARE/NRF2 reporter, transcription factor activity; actives raise or lower the signal;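 as to AC50: reporter mRNA level measured by RT-PCR and capillary electrophoresis fluorescence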
Procedure, shortened: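 Readout: reporter mRNA quantified by RT-PCR plus FAM-labelled primer extension, HpaI digestion and capillary electrophoresis, 24 h after dosing transfected HepG2 cells. Gain or loss of signal is fitted bidirectionally against DMSO baseline.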

[18] = biological target: Cellular tumor antigen p53 (Homo sapiens) (UniProt P04637); test: ATG_p53_CIS: Attagene CIS-FACTORIAL HepG2 Assay for human p53 Transcription Factor (AID 2282994); conditions: HepG2 p53 cis-element reporter, Attagene mRNA; actives raise or lower the signal
Chain of Cellular tumor antigen p53 (Homo sapiens) (P04637 whole entry, looked up): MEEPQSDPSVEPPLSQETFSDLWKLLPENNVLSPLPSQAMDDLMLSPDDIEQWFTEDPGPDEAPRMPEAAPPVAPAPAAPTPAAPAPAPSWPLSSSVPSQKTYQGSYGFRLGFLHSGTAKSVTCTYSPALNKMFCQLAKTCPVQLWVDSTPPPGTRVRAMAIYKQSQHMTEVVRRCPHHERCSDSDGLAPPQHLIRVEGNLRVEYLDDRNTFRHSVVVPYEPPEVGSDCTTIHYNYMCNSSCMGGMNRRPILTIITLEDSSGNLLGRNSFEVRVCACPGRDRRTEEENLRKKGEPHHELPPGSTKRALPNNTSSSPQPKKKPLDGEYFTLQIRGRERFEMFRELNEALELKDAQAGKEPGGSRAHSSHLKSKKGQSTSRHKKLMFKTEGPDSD
Procedure, shortened: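 Read-out: reporter mRNA by RT-PCR plus capillary electrophoresis with fluorescence detection. Human HepG2 liver cells carried transfected multi-reporter cis-element constructs, dosed 24 h. Gain or loss of signal fitted bidirectionally against DMSO control.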

[19] = biological target: human Peroxisome Proliferator-activated Receptor alpha (PPARa), PPARA (gene 5465) (UniProt Q07869); test: ATG_PPARa_TRANS: Attagene TRANS-FACTORIAL HepG2 Assay for human Peroxisome Proliferator-activated Receptor alpha (PPARa) (AID 2283001; active = hit-call score of the fitted dose curve at least 0.9, where 1 is the maximum)
Chain of human Peroxisome Proliferator-activated Receptor alpha (PPARa), PPARA (gene 5465) (Q07869 whole entry, looked up): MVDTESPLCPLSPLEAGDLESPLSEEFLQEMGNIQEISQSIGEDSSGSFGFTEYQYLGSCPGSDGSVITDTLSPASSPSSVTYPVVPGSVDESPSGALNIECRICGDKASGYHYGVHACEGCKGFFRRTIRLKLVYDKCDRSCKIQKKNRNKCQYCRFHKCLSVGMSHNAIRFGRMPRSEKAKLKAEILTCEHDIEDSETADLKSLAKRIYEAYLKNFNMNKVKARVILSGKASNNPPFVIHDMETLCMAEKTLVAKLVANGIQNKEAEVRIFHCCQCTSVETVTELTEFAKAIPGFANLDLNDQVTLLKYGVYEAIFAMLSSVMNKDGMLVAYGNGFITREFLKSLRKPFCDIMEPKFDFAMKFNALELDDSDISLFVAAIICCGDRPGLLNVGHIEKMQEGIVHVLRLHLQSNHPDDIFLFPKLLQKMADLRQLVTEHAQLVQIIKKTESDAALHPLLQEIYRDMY
Procedure, shortened: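 Cells (HepG2) are transfected with multiple reporter transcription units, exposed to chemical for 24 h, then total RNA is reverse-transcribed and amplified. Labelled products are quantified by capillary electrophoresis; induction is referenced to DMSO.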

Measured: AC50

CN(C)CCOC(c1ccccc1)c1ccccc1
inactive: [1] | [2] | [3] | [4] | [5] | [6] | [7] | [8] | [9]

O=C1c2ccccc2C(=O)c2c(O)c(O)cc(O)c21
active: [13] 47 µM | [16] 32.4 µM | [17] 5.36 µM
not listed: [2] | [6] | [7] | [8] | [9]
inactive: all other assays above

O=C(c1cc(O)c(O)c(O)c1)c1ccc(O)c(O)c1O
active: [18] 100 µM
not listed: [2] | [6] | [7] | [8] | [9] | [10] | [17]
inactive: all other assays above

C=COC(=O)C(C)(C)CCCCCC
active: [6] 29.9 µM | [7] 31.3 µM | [8] 34.4 µM
not listed: [2] | [9] | [17]
inactive: all other assays above

C=CCOCC(CO)(CO)CO
not listed: [2] | [4] | [6] | [7] | [8] | [9] | [17] | [19]
inactive: all other assays above

O=CC(F)(F)C(F)(F)C(F)(F)F
not listed: [2] | [6] | [7] | [8] | [9] | [11] | [17] | [19]
inactive: all other assays above

NNc1nc(-c2ccc([N+](=O)[O-])cc2)cs1
active: [17] 1.95 µM
not listed: [2] | [6] | [7] | [8] | [9] | [12]
inactive: all other assays above

O=S(=O)(O)C(F)(F)C(F)(F)C(F)(F)C(F)(F)C(F)(F)C(F)(F)C(F)(F)C(F)(F)C(F)(F)C(F)(F)F
active: [16] 14.6 µM and 9.12 µM | [17] 47.3 µM and 25.4 µM | [7] 24.6 µM and 13.3 µM
not listed: [2] | [4] | [9] | [10]
inactive: all other assays above

C=CC(C)(CCC=C(C)C)OC(C)=O (stereo unspecified)
active: [6] 27.8 µM | [7] 31.5 µM | [9] 34.2 µM
not listed: [4] | [10] | [11]
inactive: all other assays above

CCOC(OCC)C(=O)c1ccccc1
not listed: [2] | [6] | [7] | [8] | [9] | [11] | [17] | [19]
inactive: all other assays above

CC(=O)CC(C)C
not listed: [2] | [6] | [7] | [8] | [9] | [12] | [13]
inactive: all other assays above

O=P(O)(O)CCC(F)(F)C(F)(F)C(F)(F)C(F)(F)C(F)(F)C(F)(F)F
not listed: [2] | [9] | [10] | [13]
inactive: all other assays above

NCc1cccc(CN)c1
not listed: [2] | [6] | [7] | [8] | [9] | [10] | [11] | [19]
inactive: all other assays above
